In the library only some 1.3% were active in any assay of this set; here they are far more common.
NPR2 activator: GC-B (human) receptor activation | activation, % at 10 µM | actives 0.11% (n = 370,000) | P20594 | HEK293-GC-B cells, CNP EC30, cGMP TR-FRET; 0% at EC30 CNP, 100% saturating CNP;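 active = activation at 10 µM reaching about 35% in either raw or pattern-adjusted values, limit read from the data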
ADAM17 inh: ADAM17 inhibition, QFRET primary screen; P78536; recombinant ADAM17, EDANS/DABCYL FRET peptide cleavage; inhibition, % at 6.95 µM; actives 0.83% (n = 370,000);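 active = inhibition above the mean of compounds lying between control limits plus 3 SD, set per campaign, cut at about 8.5% in these data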;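 also: 0% = DMSO-only wells as the low control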
NPR1 activator: GC-A (human) enzyme activation; P16066; activation, % at 10 µM; HEK293 GC-A cells, cGMP TR-FRET, EC30 ANP; 0% at EC30 ANP, 100% saturating ANP; actives 0.14% (n = 370,000); in the data active = activation above about 40%
Target sequence (P16066 whole entry, looked up): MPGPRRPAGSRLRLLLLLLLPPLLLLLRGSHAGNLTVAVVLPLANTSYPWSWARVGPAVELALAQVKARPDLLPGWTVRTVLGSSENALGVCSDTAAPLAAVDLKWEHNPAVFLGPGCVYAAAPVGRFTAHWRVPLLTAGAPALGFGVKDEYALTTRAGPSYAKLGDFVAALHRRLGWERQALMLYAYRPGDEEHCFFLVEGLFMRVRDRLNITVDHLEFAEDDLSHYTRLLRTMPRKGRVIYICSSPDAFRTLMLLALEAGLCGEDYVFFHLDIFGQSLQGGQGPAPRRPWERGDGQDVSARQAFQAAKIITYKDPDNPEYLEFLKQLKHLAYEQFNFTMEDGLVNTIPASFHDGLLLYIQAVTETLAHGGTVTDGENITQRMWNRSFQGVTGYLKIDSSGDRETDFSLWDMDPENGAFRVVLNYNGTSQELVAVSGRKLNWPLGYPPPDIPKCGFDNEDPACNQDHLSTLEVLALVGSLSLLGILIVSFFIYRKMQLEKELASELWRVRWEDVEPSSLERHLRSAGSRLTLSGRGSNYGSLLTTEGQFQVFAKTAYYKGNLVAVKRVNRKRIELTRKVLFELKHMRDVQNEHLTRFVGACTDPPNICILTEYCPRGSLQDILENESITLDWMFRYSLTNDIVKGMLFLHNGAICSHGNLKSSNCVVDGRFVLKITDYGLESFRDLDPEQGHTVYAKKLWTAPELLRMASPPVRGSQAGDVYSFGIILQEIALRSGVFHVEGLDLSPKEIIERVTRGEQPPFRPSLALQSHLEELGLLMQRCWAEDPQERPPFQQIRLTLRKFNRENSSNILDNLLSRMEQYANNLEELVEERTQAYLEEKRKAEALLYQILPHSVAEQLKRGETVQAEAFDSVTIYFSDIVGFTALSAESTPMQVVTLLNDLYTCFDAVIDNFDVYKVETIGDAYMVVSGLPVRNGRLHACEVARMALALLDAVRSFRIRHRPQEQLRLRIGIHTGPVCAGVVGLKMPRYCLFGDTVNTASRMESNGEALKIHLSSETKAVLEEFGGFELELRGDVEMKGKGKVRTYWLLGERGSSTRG
ADAM10 inh: inhibits human ADAM10; O14672; recombinant ADAM10, EDANS/DABCYL FRET peptide cleavage, 3 h; inhibition, % at 7 µM; actives 0.62% (n = 370,000); AID 720582;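 active = inhibition above a per-campaign cutoff equal to the mean of compounds falling between control-based bounds plus 3 SD, cut at about 20% in these data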;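 also: 0% = DMSO wells while the 100% control is not disclosed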
ADAM10 confirm: human ADAM10 inhibition, confirmation. shares compounds with ADAM10 inh. ADAM10 QFRET peptide cleavage, EDANS fluorescence. inhibition, % at 6.95 µM. actives 1% (n = 2,100). AID 743208;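 active = inhibition above about 20% chosen separately for each screening run, limit read from the data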;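 also: 0% = DMSO wells and 100% = marimastat wells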
ADAM17 counter: counter-screen for ADAM10 exosite inhibitors: inhibitors of human ADAM17 | shares compounds with ADAM10 inh | ADAM17 QFRET peptide cleavage, EDANS fluorescence | inhibition, % at 6.95 µM | actives 0.5% (n = 2,100) | AID 743214;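 active = mean triplicate inhibition above the solvent-only control wells' mean plus 3 SD, cut at about 12% in these data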;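 also: 0% = DMSO wells and 100% = marimastat wells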
ADAM10 counter: inhibits human ADAM10 in ADAM17 exosite counter-screen; actives 47% (n = 2,900); AID 743256; shares compounds with ADAM17 inh; inhibition, % at 6.95 µM; recombinant ADAM10, EDANS/DABCYL FRET peptide cleavage, 3 h;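 active = mean inhibition over the triplicate runs exceeds the activity threshold set in the earlier primary screen, cut at about 20% in these data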;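 also: 0% = DMSO wells and 100% = marimastat wells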
ADAM17 confirm: confirmation of inhibitors of human ADAM17; shares compounds with ADAM17 inh; recombinant ADAM17, EDANS/DABCYL QFRET peptide cleavage; inhibition, % at 6.95 µM; actives 65% (n = 2,900); AID 743257;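 active = mean inhibition across replicates above the hit cutoff set in the primary screen, cut at about 8.5% in these data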;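 also: 0% = DMSO wells and 100% = marimastat wells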
Active calls of the source: *; / = no result given.

SMILES	NPR2 activator	ADAM17 inh	NPR1 activator	ADAM10 inh	ADAM10 counter	ADAM17 confirm	others
COC(=O)C1=C(c2ccc(Cl)c(C(F)(F)F)c2)C[C@@H]2CC[C@H]1N2C(=O)N1CCCC1	-2.5	-4.1	-3.3	0.8	/	/
COC(=O)C1=C(c2cc3ccccc3s2)C[C@@H]2CC[C@H]1N2C(=O)NCc1ccc(C(F)(F)F)cc1	-9.1	11.8*	-8.2	24.1*	14.9	11.5*	ADAM10 confirm=5.7;ADAM17 counter=2.0
COC(=O)C1=C(c2ccccc2OCc2ccccc2)C[C@@H]2CC[C@H]1N2C(=O)NCCc1ccc(F)cc1	-9.6	10.0*	-5.7	20.6*	15.6	6.9	ADAM10 confirm=4.2;ADAM17 counter=1.6
CC(C(=O)c1cn(C)c2ccccc12)c1ccccc1 (stereo not drawn)	-8.8	10.6*	-7.6	15.0	2.3	4.2
N=C(N)c1c(O)n(C2CCCCC2)c(=O)n(C2CCCCC2)c1=O	-2.8	9.6*	-3.5	17.4	51.8*	23.7*
Cc1cccc(OCC(=O)N2CCN(Cc3ccc4c(c3)OCO4)CC2)c1	3.7	0.4	2.1	-3.3	/	/
COC(=O)C1=C(c2ccc(-c3ccccc3)c(F)c2)C[C@@H]2CC[C@H]1N2C(=O)NC1CC1	2.3	10.6*	-2.9	18.6	5.8	7.2
COC(=O)C1=C(c2ccccc2OCc2ccccc2)C[C@@H]2CC[C@H]1N2C(=O)NCc1ccc(C(F)(F)F)cc1	1.2	3.0	-1.0	8.9	/	/
COC(=O)C1=C(c2ccc(OCc3ccccc3)cc2)C[C@@H]2CC[C@H]1N2C(=O)NCc1ccccc1OC	3.5	9.7*	-1.1	17.2	28.1*	14.2*
COC(=O)C1=C(c2ccc(Cl)c(C(F)(F)F)c2)C[C@@H]2CC[C@H]1N2C(=O)N1CCC(O)(c2ccc(Cl)cc2)CC1	-3.5	9.5*	-2.3	19.4	16.1	8.8*
O=C(c1ccccc1F)c1cn(CC(=O)N2CCOCC2)c2ccccc12	0.8	8.6*	0.0	-10.3	3.2	3.5
CSc1ccc(C(=O)C(C)(C)N2CCOCC2)cc1	1.5	-0.8	-1.6	-16.1	/	/
CN1CCN(c2nc3ccccc3c(=O)n2-c2ccccc2)CC1	0.7	-4.6	3.6	-10.6	/	/
O=c1[nH]c2ccccc2n1C1CCN(C(c2nnnn2-c2ccc3c(c2)OCCO3)C2CC2)CC1 (stereo not drawn)	-1.3	0.6	-5.9	-3.5	/	/
Cc1cccc(OCC(=O)N2CCN(Cc3ccncc3)CC2)c1	-4.0	11.3*	-0.8	4.6	-7.7	0.0
O=c1[nH]c2ccccc2n1C1CCN(C(c2ccccc2)c2nnnn2-c2ccc3c(c2)OCCO3)CC1 (stereo not drawn)	1.3	11.4*	-6.3	17.6	37.7*	23.1*
CC(C)c1ccccc1NC1=NCCCS1	0.4	-4.3	1.7	-7.3	/	/
COC(=O)C1=C(c2ccc(F)cc2OCc2ccccc2)C[C@@H]2CC[C@H]1N2C(=O)NCc1ccc(C(F)(F)F)cc1	1.4	10.9*	-2.3	17.1	36.4*	20.9*
C#CC[N+]1(C)[C@@H]2CC(OC(=O)C(CO)c3ccccc3)C[C@H]1C(O)C2 (stereo partly drawn)	8.2	-0.9	7.0	-3.9	/	/
COC(=O)C1=C(c2cc3ccccc3s2)C[C@@H]2CC[C@H]1N2C(=O)NCC1CC1	-0.6	-0.7	-3.8	0.8	/	/
O=C(c1ccccc1F)c1cn(CC(=O)N2CCCC2)c2ccccc12	0.6	-0.3	-5.4	10.2	/	/
O=C1NCN(c2ccccc2)C12CCN(C(c1cccs1)c1nnnn1-c1ccc3c(c1)OCCO3)CC2 (stereo not drawn)	-9.3	9.0*	-15.4	19.7	29.1*	13.1*
COc1ccc(C(O)CNC(C)C)c(F)c1OC (stereo not drawn)	5.0	0.5	1.3	-1.4	/	/
O=C(O)c1nn(Cc2ccc(Cl)cc2)c2ccccc12	-1.2	-1.9	-7.5	-21.3	/	/
CC1CN=C(NCc2ccc(F)cc2)S1 (stereo not drawn)	3.8	-5.3	0.0	1.8	/	/
O=C1CN=C(c2cc([N+](=O)[O-])ccc2Cl)c2cc([N+](=O)[O-])ccc2N1	1.0	1.1	0.2	-4.4	/	/
COC(=O)C1=C(c2ccc(F)cc2OCc2ccccc2)C[C@@H]2CC[C@H]1N2C(=O)NCc1ccccc1OC	-3.9	14.9*	-3.8	27.8*	20.7*	12.8*	ADAM10 confirm=3.7;ADAM17 counter=1.9
CCOC(=O)[C@@H]1[C@H]2COc3ccc(Br)cc3[C@H]2N2C(=O)N(c3cccc(C)c3)C(=O)[C@]12C	0.8	9.3*	-3.2	23.0*	30.3*	19.0*

Screening results from PubChem.
